Among all 200,000 compounds or so, about 3,000 (1.5%) were called active. Many of the other results were omitted from the sample, so actives are more common in it than they were. Values without a mark were called inactive.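 Rule for the calls: active = inhibition above about 50% when tested at 10 µM (limit read from the data); inactive = the rest.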

Chain of Luciferin 4-monooxygenase (Photinus pyralis) (P08659 whole entry, looked up): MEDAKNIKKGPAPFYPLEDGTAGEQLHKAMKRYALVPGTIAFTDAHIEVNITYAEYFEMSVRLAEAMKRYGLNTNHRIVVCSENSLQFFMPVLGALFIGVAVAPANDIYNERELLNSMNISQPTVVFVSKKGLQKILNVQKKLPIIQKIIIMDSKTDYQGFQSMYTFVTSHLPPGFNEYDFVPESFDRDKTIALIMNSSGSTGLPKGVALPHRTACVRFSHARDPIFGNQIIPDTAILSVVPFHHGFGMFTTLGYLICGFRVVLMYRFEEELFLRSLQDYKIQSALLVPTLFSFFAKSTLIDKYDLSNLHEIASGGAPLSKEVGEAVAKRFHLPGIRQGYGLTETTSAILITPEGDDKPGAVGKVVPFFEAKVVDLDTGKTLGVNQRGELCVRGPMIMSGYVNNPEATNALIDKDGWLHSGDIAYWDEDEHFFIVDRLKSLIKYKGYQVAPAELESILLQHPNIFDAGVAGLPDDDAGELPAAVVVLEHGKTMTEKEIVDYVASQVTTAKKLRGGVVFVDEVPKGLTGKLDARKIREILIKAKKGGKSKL

This experiment concerns the target Luciferin 4-monooxygenase (Photinus pyralis) (UniProt P08659). The experiment can be described thus: inhibition of purified FLuc reporter enzyme – biochemical, luminescence, ATPLite, artefact control for luciferase-based inhibitor screens, primary screen (AID 1006). The note with it: ATPLite firefly luciferase biochemical luminescence, 10 min; at 10 µM; hits give high values. For orientation: ATP-based viability assays read luminescence as a measure of living cells.
In the case of `O=C(N/N=C/c1coc2ccccc2c1=O)c1cc2ccccc2o1`, the inhibition (commonly the relative decrease from the control value, in per cent) is -6.6%.
For `Cc1ccc(Cn2ccc(NC(=O)c3cc(C(C)C)on3)n2)cc1`, the inhibition was 0%.
To `CN(C)c1ccc(C(CNC(=O)c2ccc(F)cc2)c2c[nH]c3ccccc23)cc1` (stereo unspecified) belongs -0.6%.
To `O=C(O)CCCCc1nc2ccccc2s1` belongs 6.8%; to `NC(=O)Nc1ccccc1C(=O)NCCc1ccccc1`, 2%.
Consider `O=C(CCC(=O)N1CCCC1)Nc1ccc([N+](=O)[O-])cc1`, for which the inhibition was -1.6%.
Take `O=c1[nH]c(CCl)nc2cc(-c3ccc(Cl)cc3)sc12`: the inhibition is 93.3% (active).
Then `Cn1c(N)cc(-c2ccc(F)cc2)c(C#N)c1=O`, with -3.4%.
Turning to `O=C(Oc1cccnc1)c1cc2ccccc2oc1=O`, the inhibition was -6.1%.
Then `COc1ccc(/C=C(/CC(=O)Nc2ccc(C)cc2)c2nc3ccccc3s2)cc1`, with -7.9%; and `Cn1cc(CN2CCCCC2c2ccccn2)c(-c2ccc3c(c2)OCCO3)n1` (stereo unspecified), with -5%; and `O=C(/C=C\c1cn(-c2ccccc2)nc1-c1cccs1)N1CCOCC1`, with 35.3%.
For the compound `CSCC[C@H](NC(=O)OC(C)(C)C)C(=O)N/N=C/c1cc2ccc(C)cc2nc1Cl`, the inhibition was -6.9%.
Turning to `Cc1ccc(CN2CCN(Cc3ccc(OCCO)cc3)CC2CCO)o1` (stereo unspecified), the inhibition is -7%.
Then `COc1ccc(/C=C2\CCc3ccccc3C2=O)c(OC)c1OC`, with 1.1%; and `CCCCSc1nnc(-c2ccc(C)cc2)o1`, with 50.5% (active); and `N#Cc1ccc(N2Cc3ccccc3/C2=N/C(=O)Nc2ccc(Cl)cc2)cc1`, with -4.6%.
To `O=C(/C=C/c1ccc2c(c1)OCO2)NCc1cn2cc(Cl)ccc2n1` belongs 5.7%.
As to `O=C(NCCc1ccc(F)cc1)c1n[nH]c2ccccc12`, the inhibition is 14.4%.
Then `N/C(=N\OC(=O)c1ccc([N+](=O)[O-])cc1)c1ccccn1`, with 91.5% (active); and `C[C@@H]1NC(=O)c2cc([N+](=O)[O-])cc(F)c2NCCC[C@@H](C(N)=O)NC(=O)[C@H](CC(N)=O)NC1=O`, with -4.9%.
Regarding `O=C(Nc1ccc2c(c1)OCCO2)c1ccc(Cl)c(S(=O)(=O)N2CCCCC2)c1`, the inhibition was 0.9%.
Then `COc1ccc(/C=N/Nc2nc3ccccc3c(=O)[nH]2)cc1`, with 59.4% (active).
To `COc1ccc(C(=O)Nc2nncs2)c(OC)c1` belongs 40%; to `CC(=O)Oc1ccc(C(=O)Nc2nccs2)cc1`, 54.1% (active).
To `Cc1ccc(-c2cc(N)on2)cc1` belongs 17.5%.
On to `O=C(CN1CCC(O)(c2ccccc2)CC1)Nc1ccc2c(c1)OCCO2`, for which the inhibition is -7.8%.
Then `O=C(Nc1ccc(Cl)cn1)c1ccc2c(c1)OCCO2`, with 82.7% (active); and `Cc1ccc(NC(=O)C2(N3CCC3=O)CCCCC2)cc1`, with -9%; and `CC(CC(=O)C1C(C)C=CCC1(C)C)NNC(N)=O` (stereo unspecified), with -6.1%.
In the case of `COc1cccc(/C=N/Nc2cc(C)nc(-c3ccccc3O)n2)c1O`, the inhibition is 9.6%.
To `Cc1ccc(C(=O)N2CCCCCC2)cc1Br` belongs -7.1%; to `O=C(Nc1nnc(C2CC2)s1)c1ccccn1`, 63.4% (active).
Consider `O=C(O)C1C2CC2CN1C(=O)c1ccc(Cl)cc1Cl` (stereo unspecified), for which the inhibition was -5%.
With `CCc1ccc(-c2cc(C(=O)NN3CCN(C)CC3)c3ccccc3n2)cc1`, the inhibition was 63% (active).
Then `COc1ccc(C=Nc2cccc3ncccc23)cc1`, with -0.8%; and `COc1ccc(Nc2ncc(F)c(N3CCOCC3)n2)cc1`, with 75.2% (active); and `Cc1cc(NC(C)C)n2c(nc3ccccc32)c1C#N`, with -2%.
Take `O=C(Cc1ccc(F)cc1)N1CCN=C1SCc1cccc([N+](=O)[O-])c1`: the inhibition is -8.2%.
Turning to `Cc1ccccc1C1=N/C(=C/c2cccnc2)C(=O)O1`, the inhibition is 34.5%.
To `C/C(N)=C(/C#N)C(=O)COC(=O)c1cc(-c2ccc(C)cc2)nc2ccccc12` belongs 12.9%; to `c1ccc(-c2noc(-c3cccs3)n2)nc1`, 71.2% (active); to `Cc1cc(=O)oc(C)c1C(=O)N1CCCCC1`, -6.7%.
To `C=C(C)c1cccc(C(C)(C)NC(=O)NC2CCCC2)c1` belongs -3.3%.
In the case of `Cc1nc2cc(NC(=O)NCc3ccccc3)ccc2o1`, the inhibition is 12%.
Regarding `O=c1oc(/C=C/c2ccccc2)nc2ccccc12`, the inhibition is 80.5% (active).
To `COc1cc(NC(=S)NNC(=O)CC(C)C)c(OC)cc1Cl` belongs -8.4%.
To `CCn1cc(C(=O)Nc2cc(C)ccc2C)c(=O)c2ccc(C)nc21` belongs -5.1%; to `CCOc1ccc(C(=O)Nc2cccc(SC)c2)cc1`, 62.1% (active).
Then `Brc1ccc2nc(N3CCCC3)sc2c1`, with 35.9%; and `Cc1ccc(C(=O)N/C(=C/c2cccs2)C(=O)NCC2CCCO2)cc1` (stereo unspecified), with 0.4%.
Take `CS(=O)(=O)Nc1cccc(-c2cn3ccccc3n2)c1`: the inhibition was 16.8%.
To `COc1ccccc1N1CCN(CC(=O)NCCc2ccc(S(N)(=O)=O)cc2)CC1` belongs -3%.
To `CCC(=O)N1CCC(C(N)=O)(N2CCCCC2)CC1` belongs -4.7%.
Then `O=C(c1cn(-c2ccccc2)nc1-c1cc2ccccc2oc1=O)N1CCOCC1`, with -8.2%.
Take `COc1cc(C(=S)NC2CCCCC2)ccc1O`: the inhibition was -2.8%.
To `CC1CCN(C(=S)c2ccc(-c3ccc(Cl)cc3Cl)o2)CC1` belongs 3.9%; to `COc1ccc(Br)cc1C(=O)NC(=S)Nc1cc(-c2nc3ccccc3[nH]2)ccc1C`, 2.5%.
Then `CN1c2ccccc2-c2nc3ccccc3n2C1c1ccco1` (stereo unspecified), with 1.3%; and `O=C(/C=C/c1ccc(N2CCOCC2)cc1)c1ccccc1`, with 60.8% (active).
To `Cc1cc(C2=NNC(=Nc3ccc(S(=O)(=O)N4CCOCC4)cc3)SC2)c(C)n1CC1CCCO1` (stereo unspecified) belongs -3%.
Regarding `O=C(CCC(=O)Nc1ccccc1)N/N=C/c1ccccc1F`, the inhibition was -1.2%.
On to `COCc1nnc(NC(=O)c2ccc3c(c2)OCO3)s1`, for which the inhibition is 58.9% (active).
With `CC/C(O)=C1\C(=O)CC(C)(C)CC1=NCCc1nc2ccccc2[nH]1`, the inhibition is -2.7%.
Turning to `O=C(CSc1nc2ccccc2[nH]1)c1cccs1`, the inhibition was 5.4%.
To `Cc1cccc(-c2noc(-c3ccc(F)cc3)n2)c1` belongs 59.9% (active).
